Reference: the supplement of paper PMC11732987, “Enantioselective OTUD7B fragment discovery through chemoproteomics screening and high-throughput optimisation” (Communications Chemistry, 2025)

Columns and labels:
Experiment in all cases: log2 ratio of Biotin-Ahx-Ub-VS probe labelling (fragment/DMSO); higher = less target engagement (more negative = stronger competition), active = hit call of the paper (q ≤ 0.05, log2 ratio ≤ -1)
Settings in all cases: compound concentration: 200 uM; treatment time: 3 h
USP19 = target: T1, USP19 (UniProt O94966)
T1 sequence (whole entry): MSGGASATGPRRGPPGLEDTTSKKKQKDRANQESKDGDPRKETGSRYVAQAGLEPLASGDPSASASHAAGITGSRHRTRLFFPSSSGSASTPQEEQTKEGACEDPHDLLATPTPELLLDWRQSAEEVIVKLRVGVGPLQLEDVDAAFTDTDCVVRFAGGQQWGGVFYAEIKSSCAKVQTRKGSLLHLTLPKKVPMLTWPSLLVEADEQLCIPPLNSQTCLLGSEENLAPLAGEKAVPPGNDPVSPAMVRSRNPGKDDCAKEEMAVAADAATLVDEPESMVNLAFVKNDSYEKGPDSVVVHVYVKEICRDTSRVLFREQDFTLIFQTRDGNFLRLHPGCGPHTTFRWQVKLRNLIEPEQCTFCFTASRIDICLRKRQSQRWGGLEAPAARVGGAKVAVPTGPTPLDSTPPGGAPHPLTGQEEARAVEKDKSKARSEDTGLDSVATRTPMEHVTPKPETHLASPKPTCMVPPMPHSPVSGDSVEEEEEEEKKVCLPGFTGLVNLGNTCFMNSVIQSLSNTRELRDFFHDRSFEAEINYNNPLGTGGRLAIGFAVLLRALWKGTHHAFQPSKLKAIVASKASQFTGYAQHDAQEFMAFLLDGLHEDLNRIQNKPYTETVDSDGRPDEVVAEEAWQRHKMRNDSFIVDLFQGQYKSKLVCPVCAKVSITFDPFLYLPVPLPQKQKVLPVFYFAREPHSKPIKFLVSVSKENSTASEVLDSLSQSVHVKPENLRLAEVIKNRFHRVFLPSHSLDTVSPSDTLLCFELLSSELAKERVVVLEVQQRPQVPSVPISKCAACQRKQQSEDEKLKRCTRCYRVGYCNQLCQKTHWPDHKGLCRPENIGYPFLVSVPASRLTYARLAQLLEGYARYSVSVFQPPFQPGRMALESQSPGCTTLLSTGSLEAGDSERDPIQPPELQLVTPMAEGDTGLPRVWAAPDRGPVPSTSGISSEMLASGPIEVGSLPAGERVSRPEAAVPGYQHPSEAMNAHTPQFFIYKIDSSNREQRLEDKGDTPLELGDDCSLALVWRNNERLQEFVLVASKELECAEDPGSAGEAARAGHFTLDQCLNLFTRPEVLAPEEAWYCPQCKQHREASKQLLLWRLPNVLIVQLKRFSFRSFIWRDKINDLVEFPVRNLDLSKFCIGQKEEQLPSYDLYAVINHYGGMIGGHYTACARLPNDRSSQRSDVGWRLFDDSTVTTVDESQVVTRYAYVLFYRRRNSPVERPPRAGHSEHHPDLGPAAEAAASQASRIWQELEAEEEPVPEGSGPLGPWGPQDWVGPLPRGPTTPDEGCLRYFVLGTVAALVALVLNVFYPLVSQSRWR
How it was run: (§1)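 Labelled DUBs from HEK293T lysate were NeutrAvidin-enriched, digested with LysC and trypsin, and run by diaPASEF LC-MS/MS. Before that, each 495 µg sample in Tris/CHAPS/IGEPAL buffer with protease inhibitors was treated in triplicate with fragment at 200 µM or vehicle for 3 h, then with Biotin-Ahx-Ub-VS at 0.5 µM final for 1 h. Values are average log2 ratios of fragment over vehicle by unpaired t-test, based on global-median-normalised Spectronaut label-free quantities from proteins with ≥2 unique peptides.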

USP22 = target: T2, USP22 (UniProt Q9UPT9)
T2 sequence (whole entry): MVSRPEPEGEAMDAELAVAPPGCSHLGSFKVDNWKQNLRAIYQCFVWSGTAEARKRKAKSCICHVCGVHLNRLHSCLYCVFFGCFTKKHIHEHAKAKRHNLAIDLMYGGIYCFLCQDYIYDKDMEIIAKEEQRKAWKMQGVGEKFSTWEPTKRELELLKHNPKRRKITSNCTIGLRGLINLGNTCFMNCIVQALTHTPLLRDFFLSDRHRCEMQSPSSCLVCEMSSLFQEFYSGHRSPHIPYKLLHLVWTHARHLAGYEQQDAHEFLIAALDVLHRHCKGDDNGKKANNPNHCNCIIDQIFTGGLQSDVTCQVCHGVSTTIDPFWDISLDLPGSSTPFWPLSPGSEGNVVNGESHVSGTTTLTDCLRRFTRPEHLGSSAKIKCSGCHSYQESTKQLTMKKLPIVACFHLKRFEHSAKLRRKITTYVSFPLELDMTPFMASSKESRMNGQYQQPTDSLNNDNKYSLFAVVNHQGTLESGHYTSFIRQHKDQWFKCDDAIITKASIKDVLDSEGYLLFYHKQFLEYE
How it was run: as §1

USP24 = USP24 (UniProt Q9UPU5)
How it was run: as §1

USP25 = target: T3, USP25 (UniProt Q9UHP3)
T3 sequence (whole entry): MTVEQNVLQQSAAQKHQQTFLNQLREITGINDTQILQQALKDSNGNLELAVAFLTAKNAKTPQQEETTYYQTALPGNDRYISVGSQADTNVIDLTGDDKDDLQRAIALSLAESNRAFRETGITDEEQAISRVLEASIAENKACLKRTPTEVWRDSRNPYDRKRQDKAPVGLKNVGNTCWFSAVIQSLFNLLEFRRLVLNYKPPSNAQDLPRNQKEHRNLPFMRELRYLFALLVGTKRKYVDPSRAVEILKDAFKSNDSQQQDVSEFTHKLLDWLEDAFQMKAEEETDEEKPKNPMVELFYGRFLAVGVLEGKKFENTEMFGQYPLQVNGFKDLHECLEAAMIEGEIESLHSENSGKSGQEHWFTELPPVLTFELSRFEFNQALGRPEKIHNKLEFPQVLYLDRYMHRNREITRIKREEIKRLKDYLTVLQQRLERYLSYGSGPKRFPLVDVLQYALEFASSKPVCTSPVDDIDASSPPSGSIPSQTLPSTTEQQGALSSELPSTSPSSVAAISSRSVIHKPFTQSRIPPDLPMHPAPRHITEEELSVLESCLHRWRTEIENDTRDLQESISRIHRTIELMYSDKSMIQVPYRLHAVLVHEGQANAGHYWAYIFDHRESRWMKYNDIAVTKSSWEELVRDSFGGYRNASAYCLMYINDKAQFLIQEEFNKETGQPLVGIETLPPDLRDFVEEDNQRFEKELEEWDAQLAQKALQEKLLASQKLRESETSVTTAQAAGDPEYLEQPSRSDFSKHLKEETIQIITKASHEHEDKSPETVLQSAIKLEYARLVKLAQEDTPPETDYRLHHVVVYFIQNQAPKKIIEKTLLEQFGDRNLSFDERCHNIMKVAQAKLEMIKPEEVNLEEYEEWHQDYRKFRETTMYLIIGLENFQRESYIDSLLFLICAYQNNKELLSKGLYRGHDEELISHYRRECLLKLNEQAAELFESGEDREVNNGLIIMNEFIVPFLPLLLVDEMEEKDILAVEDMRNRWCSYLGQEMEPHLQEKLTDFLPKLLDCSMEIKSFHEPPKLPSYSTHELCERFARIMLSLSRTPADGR
How it was run: as §1

USP28 = target: T4, USP28 (UniProt Q96RU2)
T4 sequence (whole entry): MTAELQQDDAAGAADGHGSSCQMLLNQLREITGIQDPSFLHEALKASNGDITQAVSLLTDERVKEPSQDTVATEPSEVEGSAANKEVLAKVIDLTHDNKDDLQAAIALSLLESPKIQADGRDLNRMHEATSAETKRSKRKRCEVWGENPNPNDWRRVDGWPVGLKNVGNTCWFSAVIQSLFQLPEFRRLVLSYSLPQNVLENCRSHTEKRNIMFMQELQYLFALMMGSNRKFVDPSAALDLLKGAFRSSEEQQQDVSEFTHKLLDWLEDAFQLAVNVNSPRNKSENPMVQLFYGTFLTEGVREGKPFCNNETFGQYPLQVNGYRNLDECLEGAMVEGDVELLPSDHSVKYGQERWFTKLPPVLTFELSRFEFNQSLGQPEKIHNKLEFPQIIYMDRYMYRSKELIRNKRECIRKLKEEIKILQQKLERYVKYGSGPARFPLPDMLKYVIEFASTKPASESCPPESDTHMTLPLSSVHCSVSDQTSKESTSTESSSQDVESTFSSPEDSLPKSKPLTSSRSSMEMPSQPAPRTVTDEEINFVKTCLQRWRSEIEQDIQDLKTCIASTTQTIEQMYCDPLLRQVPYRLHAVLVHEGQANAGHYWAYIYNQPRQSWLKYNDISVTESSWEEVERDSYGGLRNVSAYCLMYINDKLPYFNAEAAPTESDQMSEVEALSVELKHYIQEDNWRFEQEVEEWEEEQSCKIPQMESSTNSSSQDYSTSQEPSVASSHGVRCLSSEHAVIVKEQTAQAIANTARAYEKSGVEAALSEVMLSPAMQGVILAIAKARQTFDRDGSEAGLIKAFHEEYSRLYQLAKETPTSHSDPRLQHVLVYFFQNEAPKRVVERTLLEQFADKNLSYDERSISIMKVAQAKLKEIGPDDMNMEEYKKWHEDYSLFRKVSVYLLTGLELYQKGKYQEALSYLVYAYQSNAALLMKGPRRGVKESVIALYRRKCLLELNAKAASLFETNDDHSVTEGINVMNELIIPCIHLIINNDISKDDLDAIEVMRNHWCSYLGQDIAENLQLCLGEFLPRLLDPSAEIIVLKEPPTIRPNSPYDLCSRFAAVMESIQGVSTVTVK
How it was run: as §1

Measured: log2 ratio of Biotin-Ahx-Ub-VS probe labelling

Sequence of USP24 (Q9UPU5 whole entry): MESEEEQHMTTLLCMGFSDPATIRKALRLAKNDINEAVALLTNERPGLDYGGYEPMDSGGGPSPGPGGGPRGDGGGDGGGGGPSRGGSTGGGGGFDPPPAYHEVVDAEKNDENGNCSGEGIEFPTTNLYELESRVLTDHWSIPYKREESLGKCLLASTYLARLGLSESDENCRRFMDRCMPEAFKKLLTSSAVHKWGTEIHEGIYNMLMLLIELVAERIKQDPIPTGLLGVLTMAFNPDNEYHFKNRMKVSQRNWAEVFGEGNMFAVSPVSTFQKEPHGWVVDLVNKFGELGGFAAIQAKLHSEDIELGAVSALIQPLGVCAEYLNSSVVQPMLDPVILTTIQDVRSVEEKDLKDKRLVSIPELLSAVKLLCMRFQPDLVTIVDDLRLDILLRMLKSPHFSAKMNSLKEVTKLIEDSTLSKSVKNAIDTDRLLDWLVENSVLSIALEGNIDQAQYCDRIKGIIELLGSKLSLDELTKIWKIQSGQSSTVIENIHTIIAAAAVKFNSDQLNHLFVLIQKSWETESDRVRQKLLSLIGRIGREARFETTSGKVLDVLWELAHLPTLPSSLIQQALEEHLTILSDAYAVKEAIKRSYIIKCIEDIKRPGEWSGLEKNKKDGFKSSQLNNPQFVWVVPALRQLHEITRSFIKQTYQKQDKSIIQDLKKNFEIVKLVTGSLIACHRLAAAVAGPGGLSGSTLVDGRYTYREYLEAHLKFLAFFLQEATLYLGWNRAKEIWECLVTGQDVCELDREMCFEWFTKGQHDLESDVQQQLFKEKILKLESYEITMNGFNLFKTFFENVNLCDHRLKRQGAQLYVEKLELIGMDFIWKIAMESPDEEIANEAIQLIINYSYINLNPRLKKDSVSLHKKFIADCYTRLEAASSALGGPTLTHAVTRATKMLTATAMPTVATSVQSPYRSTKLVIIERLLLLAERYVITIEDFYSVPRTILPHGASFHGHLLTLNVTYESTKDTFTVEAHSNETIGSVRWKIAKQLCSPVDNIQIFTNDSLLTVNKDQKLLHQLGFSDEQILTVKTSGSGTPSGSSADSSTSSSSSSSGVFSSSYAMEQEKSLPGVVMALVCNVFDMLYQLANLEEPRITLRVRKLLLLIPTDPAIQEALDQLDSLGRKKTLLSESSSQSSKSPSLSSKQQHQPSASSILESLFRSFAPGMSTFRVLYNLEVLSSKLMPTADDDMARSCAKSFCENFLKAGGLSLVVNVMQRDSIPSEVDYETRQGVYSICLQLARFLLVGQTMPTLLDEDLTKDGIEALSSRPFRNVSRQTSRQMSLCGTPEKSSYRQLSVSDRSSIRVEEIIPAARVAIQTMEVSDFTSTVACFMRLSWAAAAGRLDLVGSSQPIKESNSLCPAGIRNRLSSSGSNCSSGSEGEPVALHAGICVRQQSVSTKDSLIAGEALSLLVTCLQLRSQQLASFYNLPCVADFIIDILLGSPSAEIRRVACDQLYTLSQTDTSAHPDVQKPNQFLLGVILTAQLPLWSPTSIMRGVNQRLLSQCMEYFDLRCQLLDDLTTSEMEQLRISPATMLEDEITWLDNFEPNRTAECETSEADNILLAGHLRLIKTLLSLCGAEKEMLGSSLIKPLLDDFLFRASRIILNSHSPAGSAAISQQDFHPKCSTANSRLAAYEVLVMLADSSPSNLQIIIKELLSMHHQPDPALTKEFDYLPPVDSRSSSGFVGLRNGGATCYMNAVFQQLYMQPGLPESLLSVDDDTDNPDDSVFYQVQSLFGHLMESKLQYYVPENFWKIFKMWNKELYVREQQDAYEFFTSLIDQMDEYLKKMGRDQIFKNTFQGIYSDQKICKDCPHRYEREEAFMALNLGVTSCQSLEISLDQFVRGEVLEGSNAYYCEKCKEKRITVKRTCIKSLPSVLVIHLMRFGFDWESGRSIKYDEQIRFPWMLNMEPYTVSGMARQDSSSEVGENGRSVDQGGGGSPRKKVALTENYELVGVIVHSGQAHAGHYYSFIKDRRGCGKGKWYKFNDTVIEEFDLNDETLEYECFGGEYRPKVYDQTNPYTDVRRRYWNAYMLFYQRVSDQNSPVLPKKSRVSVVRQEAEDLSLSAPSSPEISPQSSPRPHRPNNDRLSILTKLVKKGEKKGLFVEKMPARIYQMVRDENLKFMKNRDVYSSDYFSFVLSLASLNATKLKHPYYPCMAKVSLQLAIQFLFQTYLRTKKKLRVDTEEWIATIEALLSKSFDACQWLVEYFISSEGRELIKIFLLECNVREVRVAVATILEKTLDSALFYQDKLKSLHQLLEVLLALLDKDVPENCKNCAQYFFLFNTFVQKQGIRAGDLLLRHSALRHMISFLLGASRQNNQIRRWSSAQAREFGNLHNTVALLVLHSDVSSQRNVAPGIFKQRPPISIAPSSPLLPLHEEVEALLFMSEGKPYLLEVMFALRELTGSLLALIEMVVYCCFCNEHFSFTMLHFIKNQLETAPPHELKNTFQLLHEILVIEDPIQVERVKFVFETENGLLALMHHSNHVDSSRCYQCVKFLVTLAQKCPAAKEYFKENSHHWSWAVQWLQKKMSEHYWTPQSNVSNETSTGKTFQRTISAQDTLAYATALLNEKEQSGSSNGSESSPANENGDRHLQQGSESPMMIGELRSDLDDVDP

O=C(CCl)NCCC1=CCCCC1
inactive: USP19 -0.00951 | USP22 -0.0359 | USP24 -0.0898 | USP25 -0.223 | USP28 -0.444
